Test results published in PubChem BioAssay AID1578 (Sanford-Burnham Center for Chemical Genomics, 2009).
The whole screen tested about 290,000 compounds, of which about 3,000 (1%) were called active. This is one part of a sample in which actives are shown more often than they occur. Unmarked numbers belong to inactive results. No stated cut-off is given here; in the data, active means inhibition mostly above about 36% (no sharp cut-off); inactive means mostly below about 34%.

Test: NOD1 signaling inhibitors, primary screen, cell-based, luminescence, uHTS (AID 1578);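 further: HEK-293T reporter cells stimulated with the NOD1 agonist gamma-tri-DAP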
Details: NOD1-driven NF-kB luciferase reporter cells, at 4 µM, hits give high values

Row | SMILES | inhibition
1 | COC(=O)N/N=C/c1c(C)c(C(=O)c2ccc(F)cc2)n2ccccc12 | -3.4%
2 | CCN(CC)c1ccc(/C=C(\C#N)c2ccccn2)cc1 | -55.6%
3 | CC(C)c1cccc(C(C)C)c1NC(=O)c1ccccc1 | -17.6%
4 | C=C1C(=O)C=C2CN(C(=O)c3ccccc3)[C@@](Cc3ccc(F)cc3)(C(=O)OC)[C@@H]12 | 98.5% (active)
5 | COc1ccc2cc(/C=C3\SC(=S)NC3=O)c(N3CCOCC3)nc2c1 | 71.4% (active)
6 | COc1ccc(C(=O)N/N=C/c2c(C)[nH]c(=O)[nH]c2=O)cc1 | -27.4%
7 | CC(=O)c1cccc(NC(=O)CNC(=O)Cc2ccccc2)c1 | 19.8%
8 | CCn1c(SC)nnc1-c1nnc(SC)n1CC | -5.7%
9 | c1ccc(CSc2nnc(Cc3ccccn3)o2)cc1 | -32.5%
10 | O=C(CSc1nc2scc(-c3ccccc3)c2c(=O)[nH]1)NC1CCCCC1 | 67.6% (active)
11 | CCOC(=O)CC1C(=O)NCCN1c1nc2ccc(C)cn2c(=O)c1/C=C1\SC(=S)N(C(C)CC)C1=O (stereo unspecified) | 20.6%
12 | COc1ccc(/C=N/NC(=O)COc2ccc(Cl)cc2Cl)cc1Cn1nc(C)cc1C | -18%
13 | COC(=O)c1cn(-c2ccccc2)nc1-c1ccc(OC)cc1 | 47.5% (active)
14 | CC(C)(C)c1ccc(C(=O)n2cnc3ccccc32)cc1 | -13.4%
15 | CC(=O)Nc1cccc(NC(=O)COc2ccccc2C)c1 | 40.3%
16 | COc1ccc(-c2cc(C(=O)N/N=C(\C)c3ccco3)c3ccccc3n2)c(OC)c1 | -42.5%
17 | COc1ccc(-c2[nH]ncc2CN2CCCC2c2nonc2C)c(F)c1 (stereo unspecified) | -55.4%
18 | CC(=O)N(C)c1cccc(-c2ccc3nnc(C)n3n2)c1 | -5.9%
19 | CCCCC(O)(CCCC)C(=O)NN(C(=O)CCl)c1ccccc1 | 8.2%
20 | Cc1ccc(NC(=O)CSc2ncnc3ccccc23)cc1S(=O)(=O)N1CCCCCC1 | 31.7%
21 | Cc1ccc(N/N=C(\C#N)C(=O)c2ccsc2)cc1 | -5.4%
22 | O=C(c1ccc(N2CCCC2)c([N+](=O)[O-])c1)N1CCN(c2ccccn2)CC1 | -8.1%
23 | C/C(=N\NC(=S)NCc1ccccc1)c1ccc2ccccc2c1OC(F)F | 48.2% (active)

Row | SMILES | inhibition
24 | CCc1ccc(C2=NNC(=Nc3cccc(S(=O)(=O)N(C)C)c3)SC2)cc1 | 72.3% (active)
25 | O=C(NCCc1csc(-c2ccccc2)n1)c1ccccc1F | 28.3% (active)
26 | COc1ccc(/C(C)=N/NC(=O)c2ccc(NS(=O)(=O)c3cccs3)cc2)cc1 | -9.8%
27 | O/N=C\c1ccccc1Oc1ccc(F)cc1 | 8%
28 | O=C(NCC1CCCO1)c1ccc(Oc2ccc([N+](=O)[O-])cc2)cc1 (stereo unspecified) | 42.4% (active)
29 | N#C/C(=C(/O)COC(=O)c1ccccc1O)c1nc2ccccc2s1 | 16.3%
30 | CCOC(=O)CSc1nc(-c2ccccc2)nc2ccc(F)cc12 | -21.7%
31 | C=CCn1cnc2c(nnn2-c2ccc(C)c(C)c2)c1=O | -34.3%
32 | COC(=O)c1cc(OC)c(OC)cc1NC(=O)Cc1ccccc1[N+](=O)[O-] | 53.2%
33 | CC1(C)Cc2ccccc2-c2nc3n(c(=O)c21)CCCS3 | 44.3% (active)
34 | COc1cccc(-c2nc(CS(=O)CC(=O)NCc3ccccc3)c(C)o2)c1 (stereo unspecified) | -4.3%
35 | CC(=O)Nc1cccc(S(=O)(=O)N2CCCCCC2)c1 | -15.2%
36 | O=C1CC(c2ccc(F)cc2)c2cc3c(cc2N1)CCC3 (stereo unspecified) | 28.6%
37 | O=C(/C=C/c1ccc(OCCCF)cc1)Nc1ccnc(-c2cccnc2)n1 | 8.2%
38 | CCc1c(C)nc2c(Br)cccc2c1SCCC#N | 22.1%
39 | Nc1cccnc1S(=O)(=O)c1ccccc1 | -2.3%
40 | C/C(=N\N=C(/N)SC1CC(=O)N(c2ccccc2)C1=O)c1cccs1 (stereo unspecified) | 15.7%
41 | O=C(O)c1ccc(Nc2nc3ccccc3nc2NS(=O)(=O)c2cccs2)cc1 | -3.1%
42 | CCN(CC)S(=O)(=O)c1ccc(OC)c(NC(=O)CSc2cc(C)ccc2C)c1 | -19.1%
43 | COc1ccc(-c2cc(C3CC3)nc3sc(C#N)c(N)c23)cc1 | 7.9%
44 | Cc1cc(C)n(C(=O)CNC(=O)c2ccccc2Br)n1 | -28.7%
45 | C=CCc1cc(Cl)ccc1OCCNCCCOC | -15.8%
46 | C/C(CCc1ccc2c(c1)OCO2)=N\N=C1\NC(=O)CC(C(=O)Nc2ccc(Cl)cc2)S1 (stereo unspecified) | 3.3%

Row | SMILES | inhibition
47 | COc1ccc(/C=C/c2ccc3c(Br)ccc(O)c3n2)cc1 | 0.6%
48 | O=C(CSc1nc2ccccc2n1-c1ccccc1)Nc1ncc(Cl)cc1Cl | 48.8%
49 | Cc1ccc(NNC(=O)CCc2ccccc2)c(C)c1 | -5%
50 | CCOc1ccc2nc(SCC(=O)N3CCCCCC3)c(C#N)cc2c1 | -18.2%
51 | CCOc1ncccc1C(=O)Nc1cc(S(=O)(=O)N2CCOCC2)ccc1N1CCCC1 | 0.1%
52 | CCOC(=O)C(=CNc1cc(C(F)(F)F)ccc1N1CCOCC1)C(=O)OCC | 4%
53 | CN(C(=O)CC1C(=O)NCCN1Cc1cccc(F)c1F)C1CCOCC1 (stereo unspecified) | -24.4%
54 | CCOc1ccc(NC(c2ccccc2)P(=O)(OC)OC)cc1 (stereo unspecified) | 73.2% (active)
55 | CC(O)c1nc2ccccc2n1CC(=O)N1CCN(c2ccccc2)CC1 (stereo unspecified) | -27.8%
56 | O=C(c1cc2sccc2n1Cc1ccccc1)N1CCc2ccccc21 | -5.9%
57 | Cc1ccc(C)c(NS(=O)(=O)c2csc(C(N)=O)c2)c1 | -9.7%
58 | O=C(CN1C(=O)/C(=C/c2ccccc2F)Sc2ccccc21)NCc1cccnc1 | 59.2% (active)
59 | COc1cccc(CC(NC(C)=O)C(=O)NC2CCN(c3c4c(nc5ncnn35)CCC4)CC2)c1OC (stereo unspecified) | -26.4%
60 | COCc1cc(C)nc(N2CCCCC2)c1C#N | -7.1%
61 | Oc1ccccc1N=Cc1c(O)ccc2oc3c(c12)CCCC3 | -2.1%
62 | Cc1ccc(C2(C)NC(=O)N(CC(=O)Nc3cc(S(=O)(=O)N(C)C)ccc3C)C2=O)cc1 (stereo unspecified) | -19.4%
63 | COc1ccccc1C(=O)NC1CC2CCC(C1)N2Cc1ccccc1 (stereo unspecified) | -9.7%
64 | CCN(CC)S(=O)(=O)c1ccc(S(=O)(=O)Nc2ccc(C(=O)N3CCCC3)cc2)cc1 | -2.4%
65 | Cc1nc([N+](=O)[O-])c(Br)n1CC(=O)c1ccccc1 | 28.9%
66 | Cn1c(Oc2ccc(Cl)cc2)c(C=O)c2ccccc21 | 22.8%
67 | CC(=O)Nc1c(C(=O)O)oc2ccc(Cl)cc12 | 2.5%
68 | CCOC(=O)/C(=C\c1ccc(OC(F)F)cc1)C1=Nn2c(nnc2-c2ccc(Cl)cc2)SC1 | 92.7% (active)
69 | O=C(O)CSc1nc(-c2ccccc2)cc(=O)[nH]1 | -22.9%

Row | SMILES | inhibition
70 | O=c1c2c(nc3cc(-c4ccc(F)cc4)[nH]n13)CCC2 | 62.6% (active)
71 | CN1C2CCC1/C(=C\c1ccccc1F)C(=O)/C2=C/c1ccccc1F | 34.2%
72 | O=C(Nc1cnc2ccccc2c1)c1ccncc1 | -21.5%
73 | COc1cc(-c2nnc3sc(C4CCCCC4)nn23)cc(OC)c1OC | -20.6%
74 | Oc1ccc(/C=C/c2ccc3ccccc3n2)cc1 | 50.2% (active)
75 | Nc1c(S(=O)(=O)O)cc(NC(=O)c2ccccc2)c2c1C(=O)c1ccccc1C2=O | 11.8%
76 | CCC1C/C(=C\c2cccnc2)C(=O)/C(=C/c2cccnc2)C1 (stereo unspecified) | 103% (active)
77 | COc1ccc(-c2cnnc(N/N=C/c3ccc(O)cc3)n2)cc1 | -15.9%
78 | CCOc1ccc(OCC)c(N=c2oc3c(C)ncc(CO)c3cc2C(N)=O)c1 | 23.3%
79 | O=C(NCCc1ccccc1)C(c1cccs1)N(C(=O)c1csnn1)C1CC1 (stereo unspecified) | -15.8%
80 | Clc1ccccc1OCCCOc1cccc2cccnc12 | -0.6%
81 | CCCCCCCN(C(=O)CCl)c1ccccc1C | 27.2%
82 | COc1cccc(C(=O)Nc2nnc(S(=O)(=O)N(C)Cc3ccc(F)cc3)s2)c1 | 16.8%
83 | Cc1ccc(S(=O)(=O)N2CCN(c3ccc([N+](=O)[O-])cn3)CC2)cc1 | -9.1%
84 | CN=c1scc(-c2cccs2)n1/N=C/c1ccc(O)c(O)c1O | -24.6%
85 | Cc1c(C(=O)N2CCN(c3ccccc3)CC2)sc2nc3n(c(=O)c12)CCC3 | 0.9%
86 | CCCCNCc1cc(Cl)c(OCCC)c(OCC)c1 | -20.5%
87 | Cc1cc(-c2ccc(C)c(S(=O)(=O)N3CC(=O)Nc4ccccc43)c2)on1 | -2.5%
88 | COc1ccc(CCNC(=O)c2oc3ccc(OC)cc3c2C)cc1 | -13.3%
89 | CSC1=C(C#N)C(=O)NC(c2ccc(Cl)cc2)S1 (stereo unspecified) | 45% (active)
90 | CCOc1ccc2nc(SCC(=O)NC(=O)C(C)C)sc2c1 | -13.9%
91 | CCC(=O)Nc1ccc(Cl)c(NC(=O)c2ccccc2OC)c1 | 57.1% (active)
